Only some compounds are listed: those with a hit (about 2.4% of all), similar ones and a draw of the others.
GLP1R inv ag = GLP-1 receptor (human) inverse agonism; HEK293 GLP-1R CRE-luciferase, luminescence, 24 h; GLP-1R form is constitutively active; hit rate 1.6% among 410,000; P43220; Potency, µM (highest dose often 38.3 µM), hits mostly inhibitors; note: nearly all actives have a fitted effect of over 55% in size
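HEK293 cells stably co-expressing a cAMP-responsive luciferase reporter and constitutively active GLP-1R were seeded, incubated 12 h, then exposed to compounds for 24 h at 37 C. Luminescence was read 12 min after detection reagent; inverse agonists lower signal.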
GLP1R cytotox = cytotoxicity in counter-screen for GLP-1R inverse agonists; HEK293 cAMP-luciferase reporter cells, luminescence, 24 h; Potency, µM (titrated, usually from 38.3 µM), actives largely listed as inhibitors; hit rate 0.13% among 410,000; AID 624418;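 note: loss of luciferase light is scored as toxicity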
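Compound-treated cells are incubated 24 hr at 37 deg C under 5% CO2 after a 12 hour attachment period, then luciferase detection reagent is added and luminescence is measured following 12 min at room temperature; lowered signal indicates toxicity.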
TRHR agonist-1 = activates the human TRH receptor. hit rate 0.18% among 360,000. TRHR cells, calcium flux fluo-8, FDSS agonist mode. activation, % at 2 µM. P34981; in the data active = activation above about 30%
Target sequence (P34981 whole entry, looked up): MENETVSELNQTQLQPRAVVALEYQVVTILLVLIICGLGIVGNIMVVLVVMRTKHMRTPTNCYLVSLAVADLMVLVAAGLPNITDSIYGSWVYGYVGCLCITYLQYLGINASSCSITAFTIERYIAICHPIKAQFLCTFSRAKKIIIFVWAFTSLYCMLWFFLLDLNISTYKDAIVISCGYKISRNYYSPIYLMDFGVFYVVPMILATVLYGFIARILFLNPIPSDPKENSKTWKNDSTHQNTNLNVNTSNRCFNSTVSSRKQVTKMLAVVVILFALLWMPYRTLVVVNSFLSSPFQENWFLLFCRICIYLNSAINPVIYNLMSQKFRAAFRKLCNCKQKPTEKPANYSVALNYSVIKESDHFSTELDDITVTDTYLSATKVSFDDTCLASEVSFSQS
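Agonist-mode FDSS calcium read (Ex 480/Em 530, 1 s cycles) in 1536-well TRHR cells with fluo-8 dye, after 10-cycle baseline and 23 nL compound addition; TRH at EC20 (10 nM final) added afterwards for the enhancer phase.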
TRHR enhancer-1 = allosteric enhancers of human TRH receptor; AID 493056; enhancement, % at 2 µM; TRHR cells, fluo-8 calcium fluorescence, EC20 TRH enhancement; hit rate 0.66% among 360,000; P34981; in the data active = enhancement above about 30%
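TRHR-expressing cells loaded with fluo-8 calcium dye were read kinetically (ex 480/em 530) during compound addition, then stimulated with an EC20 of TRH (10 nM final). Enhancement of the Gq-mediated intracellular calcium response was scored.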
PTHR1 ag = activates the human parathyroid hormone receptor PTHR1; Potency, µM (top dose mostly 115 µM), actives largely listed as activators; HEK293 GP2 PTHR1 cells, GloSensor cAMP luminescence, 1 h; hit rate 0.075% among 410,000; Q03431; note: nearly all actives have a fitted effect of over 55% in size
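HEK-293-derived GP2 cells expressing PTHR1 and a GloSensor cAMP reporter, 3,000/well, plated overnight, given luciferin plus IBMX (each 0.5 mM as added) for 1 h at 37 °C, then compound for 1 h at 37 °C. Luminescence was read after 15 min at room temperature.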
GLP1R ag = GLP-1 receptor (human) agonism. hit rate 0.007% among 380,000. HEK293 GLP-1R CRE-luciferase, luminescence, 4-6 h; cells express a hypersensitive GLP-1R form. AID 624172. Potency, µM (top dose mostly 45.6 µM), most hits filed as activators. P43220
TRHR enhancer-2 = confirmation of human TRH receptor allosteric enhancers. shares compounds with TRHR enhancer-1. TRH receptor cell assay, enhancer confirmation qHTS. activity change, negative = inhibition, % at 46.1 µM. 970 tested, under 10 active;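 note: compound effect scored on response to added TRH at EC20 of 10 nM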
TRHR agonist-2 = confirmation of human TRH receptor agonists; shares compounds with TRHR enhancer-1; TRHR-expressing cells, agonist activation read-out; Potency, µM (doses to about 46.1 µM), actives largely listed as activators; hit rate 8% among 970; note: nearly all actives have a fitted effect of over 75% in size
Large screens that a line does not name were inactive (follow-up assays come after a bar, where shown). Unless noted, calls come from the whole dose curve; as a rule, active = well fitted curve in the direction sought with a large enough effect; inconclusive = small, poorly fitted or top-dose-only effect, or another doubt; inactive = no such curve, though single readings can be large; an effect the other way counts as inactive or inconclusive.

COc1ccc(NC(=O)CCS(=O)(=O)c2nc(-c3ccc4c(c3)OCO4)cc(C(F)(F)F)n2)cc1OC	GLP1R inv ag inconclusive (no result: GLP1R ag)
CCc1nnc(NC(=O)CCS(=O)(=O)c2ccccc2)s1	none
Cc1cccc(OCc2nnc(SC(C)C(=O)O)n2Cc2ccccc2)c1 (configuration not stated)	TRHR enhancer-1 41 | TRHR enhancer-2 inactive | TRHR agonist-2 inactive
Nc1ccc(C(=O)OCC(=O)NC(=O)c2ccccc2)cc1[N+](=O)[O-]	TRHR enhancer-1 55 | TRHR enhancer-2 inactive | TRHR agonist-2 inactive
COc1ccc(-c2cc(C(F)(F)F)nc(SCC(=O)NCc3ccc(Cl)cc3)n2)cc1	TRHR enhancer-1 60 (no result: GLP1R ag) | TRHR enhancer-2 inactive | TRHR agonist-2 inactive
CC1=C(C(=O)N(C(C)C)C(C)C)CC(CC(=O)NCCc2ccccn2)C(=O)N1Cc1ccc(C(C)(C)C)cc1 (configuration not stated)	none (no result: TRHR agonist-1, TRHR enhancer-1)
Cc1ccc(CNC(=O)CN2C(=O)NC3(CC(C)CC(C)(C)C3)C2=O)cc1 (configuration not stated)	none
Cc1ccc(CNC(=O)C2CC(c3cccc(F)c3)=NO2)cc1 (configuration not stated)	none
Cc1ccc(-c2c3c(=O)n(C)c(=O)n(C)c3c3cnc4ccccc4n23)cc1	TRHR enhancer-1 59 (no result: GLP1R ag) | TRHR enhancer-2 inactive | TRHR agonist-2 inactive
COc1ccccc1N/C=C/c1onc(C)c1[N+](=O)[O-]	TRHR agonist-1 47 | TRHR enhancer-2 inactive | TRHR agonist-2 inconclusive
CCc1ccc(CN(C)CC(O)COc2cccc3ccccc23)cc1 (configuration not stated)	GLP1R inv ag inconclusive, TRHR enhancer-1 42 | TRHR enhancer-2 inconclusive | TRHR agonist-2 inactive
O=C(Nc1ccc([N+](=O)[O-])cc1)c1nc[nH]c1C(=O)NC1CCCCC1	TRHR agonist-1 43 | TRHR enhancer-2 inactive | TRHR agonist-2 inactive
COc1ccc(C(=O)N2CCC(C(=O)N3CCN(c4ccccc4)CC3)CC2)cc1	none (no result: TRHR agonist-1, TRHR enhancer-1)
COc1ccc(C(=O)NCCc2nnc3ccc(SCC(=O)NCc4ccccc4)nn23)cc1	TRHR enhancer-1 64 | TRHR enhancer-2 inactive | TRHR agonist-2 inactive
Cc1nn(-c2ccccc2)c(N2CCCC2)c1/C=N/NC(=O)c1ccccc1O	TRHR enhancer-1 83 | TRHR enhancer-2 inactive | TRHR agonist-2 inconclusive
CCc1cc2c3c(c1)C(C)CC(C)(C)N3C(=O)C2=O (configuration not stated)	none
Cc1ccc(CN2CCN(Cc3ccco3)CC2)cc1	none
CCOc1ccccc1OCCCC(=O)N1CCN(S(=O)(=O)c2ccc(Cl)cc2)CC1	none
COc1ccc(OC(C)C(=O)NC2CCCCCCC2)cc1 (configuration not stated)	GLP1R inv ag inconclusive (no result: TRHR agonist-1, TRHR enhancer-1)
CC(C)NC(=O)NC(=O)CSc1nncn1C	none
Cc1cccc(Nc2ncnc3onc(-c4ccc(F)cc4)c23)c1C	none
CCc1cc(=O)[nH]c(SCc2ccc(C)cc2)n1	TRHR enhancer-1 54 | TRHR enhancer-2 inactive | TRHR agonist-2 inactive
CS(=O)(=O)N1CCN(c2ccc(NC(=S)NC(=O)c3cccs3)cc2)CC1	TRHR enhancer-1 44 | TRHR enhancer-2 inactive | TRHR agonist-2 inactive
CCCCCC1CC(=O)N(Cc2ccccc2)C(=O)N1 (configuration not stated)	TRHR enhancer-1 69 | TRHR enhancer-2 inactive | TRHR agonist-2 inactive
COC(=O)c1ccc(/C=C/c2nc3ccccc3c(=O)[nH]2)cc1	TRHR agonist-1 38 | TRHR enhancer-2 inactive | TRHR agonist-2 inactive
CCCC1CCC(C(=O)Nn2c(C)nc3ccccc3c2=O)CC1 (configuration not stated)	GLP1R inv ag inconclusive, TRHR enhancer-1 45 | TRHR enhancer-2 inactive | TRHR agonist-2 inactive
COc1ccccc1N(CC(=O)NCc1cccnc1)S(C)(=O)=O	TRHR enhancer-1 48 | TRHR enhancer-2 inactive | TRHR agonist-2 inactive
O=C(Cn1nnc2ccccc21)C1CC1	TRHR enhancer-1 47 | TRHR enhancer-2 inactive | TRHR agonist-2 inactive
Cc1cccc(NC(=O)C2C(c3ccccc3)C2(Cl)Cl)c1 (configuration not stated)	GLP1R inv ag inconclusive
N/C(Cc1ccc(Cl)cc1Cl)=N\OC(=O)c1ccccc1F	GLP1R inv ag inconclusive, GLP1R ag inconclusive
COc1ccc(C(=O)Nc2ccccc2C(=O)NC(C(=O)NCc2ccco2)C(C)C)cc1 (configuration not stated)	TRHR enhancer-1 48 | TRHR enhancer-2 inactive | TRHR agonist-2 inactive
CN(CCc1cnn(C)c1)C(=O)C1CCC(=O)N(CC2CCCCC2)C1 (configuration not stated)	TRHR enhancer-1 66 | TRHR enhancer-2 inactive | TRHR agonist-2 inactive
COc1ccc(C(=O)C2CCCN(Cc3cc(Cl)ccc3O)C2)c(OC)c1 (configuration not stated)	GLP1R inv ag inconclusive
CN(C)c1ccc(/C=N/NC(=O)Cn2nnc3ccccc32)cc1	none | TRHR enhancer-2 inconclusive | TRHR agonist-2 inactive
CCOc1ccc(C(=O)Nc2c3c(nn2-c2ccc(C)cc2)CS(=O)C3)cc1OCC (configuration not stated)	TRHR enhancer-1 42 | TRHR enhancer-2 inactive | TRHR agonist-2 inactive
CCN1CCN(Cc2ccc(NC(=O)c3cc(NC(=O)c4nccnc4N)cc(OC)c3)cc2C(F)(F)F)CC1	GLP1R inv ag inconclusive
O=C(OCc1nnc(-c2ccccc2)o1)c1ccc([N+](=O)[O-])o1	none
COc1cccc(NC(=O)CN2C(=O)NC(C)(CC(C)C)C2=O)c1 (configuration not stated)	TRHR enhancer-1 52 | TRHR enhancer-2 inactive | TRHR agonist-2 inactive
CCOc1ccc(-c2[nH]nc3c2C(c2ccc(O)cc2)C(C#N)=C(N)O3)cc1 (configuration not stated)	none
O=C(C1=C(O)C(=O)N(c2nccs2)C1c1ccccc1)c1cc2ccccc2o1 (configuration not stated)	GLP1R inv ag inconclusive, TRHR agonist-1 57 | TRHR enhancer-2 inconclusive | TRHR agonist-2 4.6µM
COC(=O)C1=C(C)N(c2ccc(OC)cc2)C(C)=C(C(=O)OC)C1c1ccc(OC)cc1	GLP1R inv ag inconclusive, TRHR enhancer-1 41 | TRHR enhancer-2 inactive | TRHR agonist-2 inactive
CN1CC(=O)N/C1=N\C(=O)Nc1ccc(O)cc1	TRHR enhancer-1 54 | TRHR enhancer-2 inactive | TRHR agonist-2 inactive

From PubChem BioAssay
